These results are taken from PubChem BioAssay (NCI).

A short description of assay [1]: NCI Yeast Anticancer Drug Screen. Data for the rad50 strain (AID 155).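 Further: 0% = growth of vehicle-only cultures of the same strain.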 The following applies: S. cerevisiae rad50 strain growth inhibition, hits give high values; at 50.0 µM unless noted. The procedure, abridged: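 Inhibition values express reduced yeast growth in compound-treated cultures relative to vehicle-treated controls.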
Assay [2] can be described thus: NCI Yeast Anticancer Drug Screen. Data for the mec2-1 strain (AID 157). The settings on record: S. cerevisiae mec2-1 strain, hits give high values; at 50.0 µM unless noted. The gist of the method:
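Readout is yeast growth inhibition, normalised to vehicle-treated controls, in the mec2-1 strain exposed to compound.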

The nature of assay [3]: NCI Yeast Anticancer Drug Screen. Data for the sgs1 mgt1 strain (AID 161).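 Further: 0% = growth of cultures given vehicle only.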 The following applies: S. cerevisiae sgs1 mgt1 strain, hits give high values; at 50.0 µM unless noted. The gist of the method:
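Percent growth inhibition was derived by comparing compound-exposed mutant yeast with vehicle-exposed cultures. The strain carries alterations in DNA damage repair.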

A short description of assay [4]: NCI Yeast Anticancer Drug Screen. Data for the cln2 rad14 strain (AID 165).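 Further: 0% = growth equal to vehicle treated cultures.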 The following applies: S. cerevisiae cln2 rad14 strain, hits give high values; at 50.0 µM unless noted. The gist of the method:
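Relative to vehicle controls, growth inhibition of compound-treated cln2 rad14 yeast was recorded.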

Assay [5] can be described thus: NCI Yeast Anticancer Drug Screen. Data for the bub3 strain (AID 167). The following applies: S. cerevisiae bub3 mutant strain, hits give high values; at 50.0 µM unless noted. The gist of the method: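 Steps: expose the mutant yeast strain to compound; grow alongside vehicle-treated cultures; measure growth; express inhibition against the vehicle cultures.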
The nature of assay [6]: NCI Yeast Anticancer Drug Screen. Data for the mlh1 rad18 strain (AID 175). The following applies: S. cerevisiae mlh1 rad18 strain growth inhibition, hits give high values; at 50.0 µM unless noted. The procedure, abridged:
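Test agents were incubated with a yeast strain of defined genotype (DNA damage repair defect). Inhibition of growth was derived by comparison with vehicle-exposed cultures.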

Several values for one entry are separate records, joined by “and”; a condition that tells them apart may be missing. Equal entries are not always repeated. About 79,000 compounds went through this panel and 15% of them were active in at least one assay; those are over-represented in the sample as a whole. A number with no mark means an inactive call. Activity calls are given as the source filed them. No stated cut-off is given here; in the data, active means growth inhibition above about 70%; inactive means the rest.

Consider `Nc1ncnc2c1ccn2COCCO`, for which the growth inhibition was -8.25% in assay [1]; 1.55% in assay [2]; 4.7% in assay [3]; -43.9% in assay [4]; -12.5% in assay [5]; -3.9% in assay [6].

Consider `O=C(O)CCNCCC(=O)O`, for which the growth inhibition in assay [1] was 8.45%; in assay [2], -6.75%; in assay [3], 3.6%; in assay [4], -25.5%; in assay [5] it was 5.05%; in assay [6] it was 9.7%.

`Nc1ncnc2c1nc(Cl)n2C1OC2COP(=O)(O)OC2C1O` (stereo not given): the growth inhibition in assay [1] was -15.9% and -13.3%; in assay [2] it was -8.05% and 3.45%; in assay [3], -20.7% and -0.55%; in assay [4] it was -9.25% and -40.8%; in assay [5] it was -27.1% and -41.8%; in assay [6], -13.8% and -10.6%.

Consider `CCOC(CC(=O)NCCNC(C)=O)OCC`, for which the growth inhibition in assay [1] was 38%; in assay [2], 4.6%; in assay [3], 7.2%; in assay [4] it was 2.05%; in assay [5] it was 18.4%; in assay [6], 43.1%.

`CCCc1cc2c(cc1CC#N)OCO2`: the growth inhibition in assay [1] is -5.65%; in assay [2] it was 19.4%; in assay [3] it was -9.85%; in assay [4], 2.4%; in assay [5], -3.25%; in assay [6], 17.6%.

Regarding `CCOC(=O)C1C(=O)CC(C)(O)C(C(=O)OCC)C1c1ccc(OC)cc1` (stereo not given), the growth inhibition in assay [1] is -27.4%; in assay [2], 2.55%; in assay [3], 8.65%; in assay [4], -5.95%; in assay [5] it was -2%; in assay [6], 21.8%.

On to `O=C(Nc1ccc(F)cc1)N1CCOCC1`, for which the growth inhibition in assay [1] was 1.65%; in assay [2], -25%; in assay [3], 4.3%; in assay [4] it was 9.6%; in assay [5] it was 6.8%; in assay [6], -9.4%.

In the case of `O=C(/C=C/c1ccc(OCC(=O)N2CCN(c3ccccc3)CC2)cc1)c1ccccc1`, the growth inhibition in assay [1] was 13%; in assay [2] it was 16%; in assay [3], 35.6%; in assay [4] it was -5.95%; in assay [5] it was 16.7%; in assay [6] it was 10.7%.

For the compound `O=C1OC(Oc2ccccc2)c2cc3c(cc21)OCO3` (stereo not given), the growth inhibition in assay [1] is 20.4%; in assay [2], -6.05%; in assay [3] it was 21.3%; in assay [4] it was 20.6%; in assay [5], 17.9%; in assay [6] it was 29.5%.

As for `O=C(CC(=O)c1ccc(OC(=O)c2ccccc2)cc1O)c1ccccc1`, the growth inhibition is -12.7% in assay [1]; -4.95% in assay [2]; -2.8% in assay [3]; -16.1% in assay [4]; 8% in assay [5]; -27.6% in assay [6].

Regarding `O=C1Nc2cc(Br)ccc2C1=O`, the growth inhibition in assay [1] is 7.5%; in assay [2] it was 23.1%; in assay [3] it was 2%; in assay [4], 11.8%; in assay [5], 10.4%; in assay [6], 15.2%.

As to `CC(=O)C1=CC2(OC3CCC(O)(C(=O)CO)C(C)O3)C(=O)c3c(cc4cccc(O)c4c3O)CC2C(O)C1O` (stereo not given), the growth inhibition in assay [1] was -6.2%; in assay [2] it was -1.05%; in assay [3], 2.9%; in assay [4] it was -21.2%; in assay [5] it was 20.8%; in assay [6], 9.65%.

In the case of `CN(Cc1ccccc1)c1cc(=O)n(C)c(=O)[nH]1`, the growth inhibition in assay [1] is 7.3%; in assay [2], 15.8%; in assay [3], 35.8%; in assay [4], 14%; in assay [5], 25.6%; in assay [6], -6.8%.

Consider `Clc1ccc(C(=Nc2ccccc2)C(Nc2ccccc2)c2ccc(Cl)cc2)cc1` (stereo not given), for which the growth inhibition was 4.75% in assay [1]; -5.15% in assay [2]; 17.8% in assay [3]; 8.75% in assay [4]; 3.8% in assay [5]; 19.4% in assay [6].

On to `C#CCOCC(CCl)OC(=O)Nc1ccccc1` (stereo not given), for which the growth inhibition is 14.7% in assay [1]; 47.1% in assay [2]; 11.6% in assay [3]; 11.8% in assay [4]; 14.7% in assay [5]; 84.4% (active) in assay [6].

`CC(=O)Oc1ccc2c(c1)CCC2`: the growth inhibition in assay [1] was 9.85%; in assay [2] it was 12.8%; in assay [3], 1.4%; in assay [4] it was 8.25%; in assay [5], 15.1%; in assay [6] it was 0.1%.

Regarding `COc1cc(C2NC(C(=O)O)CS2)cc(OC)c1OC` (stereo not given), the growth inhibition was -22.4% in assay [1]; -14.7% in assay [2]; 0.5% in assay [3]; -19.1% in assay [4]; -9.2% in assay [5]; -5.85% in assay [6].

`CCO[C@@H]1OC(=O)[C@H]2C(c3ccccc3)=NO[C@@H]12`: the growth inhibition was -13.2% in assay [1]; -22.4% in assay [2]; -9.7% in assay [3]; 7.55% in assay [4]; 13.7% in assay [5]; -4.15% in assay [6].

As for `O=C(NO)Nc1ccccc1Cl`, the growth inhibition is 6.45% in assay [1]; 9.45% in assay [2]; 10.5% in assay [3]; -1.65% in assay [4]; -4.25% in assay [5]; 8.9% in assay [6].

As for `CC(=O)Oc1ccc(CCC(=O)O)cc1`, the growth inhibition in assay [1] is 18.8%; in assay [2], 12.6%; in assay [3], 6.9%; in assay [4] it was 57.9%; in assay [5], 11.4%; in assay [6], 20.9%.
